Laboratory results published in PubChem BioAssay AID678 (Vanderbilt High Throughput Screening Facility, 2007).
The campaign covered roughly 1,700 compounds. About 15 (0.9%) were called active.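 Rule for the calls: active = fluorescence response below the plate's average for near-maximal glutamate wells, less 3 SD of those wells; inactive = the rest.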 These entries were drawn from the full list.

target: Metabotropic glutamate receptor 4 (Homo sapiens) (UniProt Q14833); experiment: mGluR4 calcium signal in M1 antagonist follow-up – cell-based, antagonist mode, secondary assay 1, M1 allosteric modulator project (AID 678); settings: CHO-mGluR4 calcium flux, Fluo-4 fluorescence, glutamate EC80; at 10 µM; active compounds read low;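 note: raw unnormalized fluorescence span taken in the window right after glutamate addition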

Fluorescence response (max-min), inactive:
COc1cccc(OCCOc2cccc(/C=N/n3cnnc3)c2)c1 210, CCOC(=O)N1CCN(C(=O)C2CCN(c3ncnc4c3sc3cccc(F)c34)CC2)CC1 221, Cc1ccccc1C(OCC(O)CN1CCCCC1CCO)c1ccccc1 (centres undefined) 188, N#CC(C(=O)c1ccc(S(=O)(=O)N2CCCCCC2)cc1)c1nc2ccccc2[nH]1 (centres undefined) 182, COc1ccc(S(=O)(=O)Nc2ccc3c(c2)OCO3)cc1Cl 202, CCOC(=O)C1CCN(Cc2coc3ccc(Cl)cc3c2=O)CC1 219, O=C(Cc1cccs1)N1CCCC(c2nc(-c3ccc(S(=O)(=O)N4CCCC4)cc3)no2)C1 (centres undefined) 213, CCOC(=O)c1[nH]c2ccc(OC)cc2c1NC(=O)CCN1CCN(Cc2ccccc2)CC1 230, CCOC(=O)N1CCN(CC(=O)Nc2cc(C)nn2-c2nc3ccccc3s2)CC1 255, COc1cc(Cl)c(C)cc1NC(=O)CSc1nnc(-c2ccco2)n1CC(C)C 252, CCC(=O)c1ccc(OCC(O)CN2CCN(c3cccc(C(F)(F)F)c3)CC2)cc1 (centres undefined) 252, O=C(NCC(F)(F)F)Nc1nnc(C(F)(F)F)s1 203, CSc1nnc2c(n1)OC(c1ccsc1)N(C(C)=O)c1ccccc1-2 (centres undefined) 247, CN1CCN(CC(=O)Nc2sc3c(c2C#N)CCC(C(C)(C)C)C3)CC1 (centres undefined) 231, Cc1ccc(-c2csc3nnc(SCC(=O)NCc4ccco4)n23)cc1 237, Cc1ccsc1-c1nc(CSCC(=O)NCCN2CCCC2)c(C)o1 246, CC1=Nn2c(nnc2-c2ccccc2)SC1 162, CCCCCOC(=O)NCCOC(=O)Nc1ccc(C(=O)OCC)cc1 170, CCOC(=O)N1CCN(C(=O)C2CCCN(c3ncnc4c3sc3cccc(F)c34)C2)CC1 (centres undefined) 165, c1ccc(-c2cc(-c3nnc4sc(-c5ccccn5)nn34)[nH]n2)cc1 215, CC1(C)Cc2c(sc3nc4n(c(=N)c23)CCCCC4)CO1 203, CCN(CCCCOC(=O)c1ccc(OC)c(OC)c1)C(C)Cc1ccc(OC)cc1 (centres undefined) 254, Cc1ccc(-c2noc(CCC(=O)Nc3ccccc3N3CCN(C)CC3)n2)cc1 218, COC(=O)c1ccc(NC(=O)CN(c2ccc(C)cc2)S(=O)(=O)c2c(C)n[nH]c2C)cc1 174, O=C(c1ccc(S(=O)(=O)N2CCOCC2)cc1)N1CCN(c2ccccc2)CC1 197, COc1ccc(-c2noc(CN(C)S(=O)(=O)c3ccc(C)cc3)n2)cc1 259, COc1ccc(-c2nnn(Cc3nc(N)nc(N4CCCCC4)n3)n2)cc1 348, CC1(C)CN=C(N2CCN(c3ncnc4sc5c(c34)CCCC5)CC2)S1 244, CC12CN(Cc3ccccc3)CC(C)(CN(Cc3ccccc3)C1)C2=NO 253, COCCN(C(=O)CCC(=O)Nc1ccccn1)C(C(=O)NCCC(C)C)c1ccc(OC)cc1 (centres undefined) 243, O=C(CCN1C(=O)COc2ccccc21)NCCCN1CCN(c2ccc(F)cc2)CC1 252, COCCn1c(SCC(=O)Nc2cc(Cl)ccc2OC)nc2c(c1=O)SC(C)C2 (centres undefined) 256, COc1cc(OC)c(C(=O)NC2CC(C)(C)NC(C)(C)C2)cc1OC 184, CN1CCN(c2ccc(NC(=O)COc3ccc(Cl)cc3Cl)cc2)CC1 245, O=C(C(c1ccccc1)c1ccccc1)N1CCN(CC(O)COc2ccccc2)CC1 (centres undefined) 172, C=CCSc1nc2ccccc2[nH]1 255, COC(CCN(C)C)(c1ccccc1)c1ccccc1 257, CCN1CCN(c2c(Cl)cccc2NC(=O)c2ccc(Br)o2)CC1 203, O=C(Nc1ccncc1)c1c(F)cccc1F 195, CCn1c(=O)cc(OCC(=O)NCCCN2CCN(c3cccc(Cl)c3)CC2)c2ccccc21 275, CCOC(=O)c1c(NC(=O)CSc2nnc(CN3CCOCC3)n2C)sc2c1CCCC2 212, COC(=O)c1ccc(C2C3=C(Nc4nnnn42)c2ccccc2OC3)cc1 (centres undefined) 256, CCC/C(O)=C1\C(=O)CC(C)(C)CC1=Nc1ccccc1OC 272, CCOC(=O)Nc1ccc2c(c1)N(C(=O)CN1CCN3CCCC3C1)c1ccccc1CC2 (centres undefined) 187, O=C(c1ccc(-n2cnnn2)cc1)N1CCN(C(c2ccccc2)c2ccccc2)CC1 242, CCOC(=O)N1CCN(S(=O)(=O)c2cc(Br)cc3c2N(C(=O)C2CC2)CC3)CC1 246, Cc1cc(C)n(-c2nc(SCC(=O)N3CCCC3)c3c4c(sc3n2)CCCC4)n1 193, CCCCN(CCCC)C(=O)CCS(=O)(=O)c1ccc2c(c1)n(C)c(=O)c(=O)n2C 272, C=C(C)Cn1c(N2CCCC2)nc2c1c(=O)[nH]c(=O)n2C 203, Cc1c(C)c2cc3c4c(oc3c(C)c2oc1=O)CCCC4 174, CCN1C(=O)/C(=C2\SC(N3CCCCC3)=NC2=O)c2ccccc21 235, CCCCOc1ccc(C(C)(O)CCN2CCOCC2)cc1 (centres undefined) 209, O=C(CCCN1C(=O)CSc2ncccc21)N1CCN(c2cccc(C(F)(F)F)c2)CC1 263, COc1ccccc1OCCOc1ccc(/C=N/n2cnnc2)cc1 239
